# Source: PubChem BioAssay (EPA / NIEHS)
# Several values for one entry are separate records, joined by “and”; a condition that tells them apart may be missing. Identical values can stand only once. Records with an inconclusive call do not appear. Some compounds were tested as several samples or in several runs, with calls that do not always agree. Activity calls are given as the source filed them. Rule for the calls: active = hit-call score of the fitted dose curve at least 0.9, where 1 is the maximum; inconclusive = response in the unintended direction; inactive = score below 0.9.
# Legend:
# [1] = ATG_XTT_Cytotoxicity: Cytotoxicity Assessment in the Attagene TRANS-FACTORIAL HepG2 Assay (AID 2283584);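 for AC50: XTT signal for cell number as viability in transfected HepG2 cells; cells exposed to compound for 24 h before reading; active means loss of viability signal versus DMSO baseline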
# Procedure, shortened: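 24 h chemical exposure of reporter-transfected HepG2; XTT signal loss vs DMSO indicates cytotoxicity.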
# [2] = TOX21_p53_BLA_p2_viability: Viability Assessment in the Tox21 HCT-116 p53 Agonism Beta-lactamase Assay, Phase 2 (AID 2283591);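 note: compound exposure lasted 16 h at 37 °C; actives lower the ATP signal meaning cytotoxicity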
# Procedure, shortened: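 Cytotoxicity readout: CellTiter-Glo ATP luminescence, 30 min at room temperature, after the beta-lactamase read. Cells were HCT116 exposed 16 h at 37C to compounds pin-transferred at 217-fold dilution from DMSO stocks.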
# [3] = target: Cellular tumor antigen p53 (Homo sapiens) (UniProt P04637); assay: TOX21_p53_BLA_p2_ratio: Tox21 HCT-116 p53 Agonism Beta-lactamase Assay, Ratio, Phase 2 (AID 2283592)
# Cellular tumor antigen p53 (Homo sapiens), sequence (P04637 whole entry, looked up): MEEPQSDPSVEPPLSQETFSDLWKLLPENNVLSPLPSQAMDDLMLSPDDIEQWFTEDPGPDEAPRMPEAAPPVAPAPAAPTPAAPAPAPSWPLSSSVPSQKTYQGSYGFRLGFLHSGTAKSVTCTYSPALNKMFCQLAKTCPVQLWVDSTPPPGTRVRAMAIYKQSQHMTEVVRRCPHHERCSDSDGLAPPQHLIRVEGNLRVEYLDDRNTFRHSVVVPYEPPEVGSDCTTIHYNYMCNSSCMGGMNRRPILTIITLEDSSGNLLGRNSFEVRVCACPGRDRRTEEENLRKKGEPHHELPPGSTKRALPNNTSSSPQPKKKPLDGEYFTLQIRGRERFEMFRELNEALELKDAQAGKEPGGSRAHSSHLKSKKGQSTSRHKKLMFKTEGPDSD
# Procedure, shortened: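 Human colon HCT116 cells with an inducible p53 beta-lactamase reporter are exposed to test chemicals for 16 h at 37C. Reporter induction is read as the 460/530 nm emission ratio after CCF4-AM loading, normalized to DMSO.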
# [4] = TOX21_p53_BLA_p3_viability: Viability Assessment in the Tox21 HCT-116 p53 Agonism Beta-lactamase Assay, Phase 3 (AID 2283593);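 note: cells exposed to compound for 16 h before reading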
# Procedure, shortened: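 Cellular ATP was quantified by CellTiter-Glo luminescence, read after 30 min at room temperature. Beforehand, HCT116 cells (4000/well) received compound 5 h post-seeding, 217-fold diluted from DMSO, then incubated 16 h at 37C.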
structure (smiles),measurement,setting,value
NS(=O)(=O)O,outcome,[1],inactive
same,outcome,[2],inactive
same,outcome,[3],inactive
same,outcome,[4],inactive
OCC1CCC(CO)CC1 (stereo unspecified),outcome,[1],inactive
same,outcome,[2],inactive
same,outcome,[3],inactive
CC(=O)CC(C)C,outcome,[1],inactive
same,outcome,[2],inactive
same,outcome,[3],inactive
CC(C)(C)C1CCCCC1O (stereo unspecified),outcome,[1],inactive
same,outcome,[2],inactive
same,outcome,[3],inactive
same,outcome,[4],inactive
CCCC=O,outcome,[1],inactive
same,outcome,[2],inactive
Clc1ccc(Nc2nnc(Cc3ccncc3)c3ccccc23)cc1,outcome,[1],inactive
same,outcome,[3],inactive
COC(=O)CC(C(C)=O)C(=O)OC (stereo unspecified),outcome,[1],inactive
same,outcome,[2],inactive
same,outcome,[4],inactive
NC(=NCCCCCCN=C(N)/N=C(\N)Nc1ccc(Cl)cc1)/N=C(\N)Nc1ccc(Cl)cc1,AC50,[1],31.6 µM (active)
same,AC50,[3],59.8 µM (active) [middle of 4 runs]
same,outcome,[3],inactive
Cc1ccc(C(=O)c2ccccc2)cc1,outcome,[1],inactive
same,outcome,[3],inactive
CCCCCCCCCCCC[N+](C)(C)CCCCCCCCCCCC,AC50,[1],62.4 µM (active)
same,AC50,[2],23.5 µM (active)
same,AC50,[3],41.4 µM (active)
same,AC50,[4],50.7 µM (active)
C[C@]12CC[C@@H]3c4ccc(O)cc4CC[C@H]3[C@@H]1C[C@@H](O)[C@@H]2O,outcome,[1],inactive
same,outcome,[3],inactive
same,outcome,[4],inactive
CCOC(C)=O,outcome,[3],inactive
same,outcome,[4],inactive
COCN(COC)c1nc(N(COC)COC)nc(N(COC)COC)n1,outcome,[2],inactive
same,outcome,[3],inactive
O=S(=O)(O)c1ccc2cc(O)ccc2c1,outcome,[1],inactive
same,outcome,[2],inactive
same,outcome,[3],inactive
same,outcome,[4],inactive
CC1=NN(c2ccccc2)C(=O)C1,outcome,[2],inactive
same,outcome,[3],inactive
same,outcome,[4],inactive
O=C(O)c1cccc(C(=O)O)n1,outcome,[3],inactive
same,outcome,[4],inactive
CCCCCCCCCCCCCCCCCC[N+](C)(C)Cc1ccccc1,AC50,[1],29 µM (active)
same,AC50,[2],41.1 µM (active)
same,AC50,[3],74.3 µM (active)
same,AC50,[4],24.4 µM (active)
O=C(Nc1ccc(Cl)c(Cl)c1)c1cc(Cl)cc(Cl)c1O,AC50,[1],43.1 µM (active)
same,AC50,[2],0.558 µM (active)
same,AC50,[3],0.354 µM (active)
same,AC50,[4],0.989 µM (active)
O=C(O)C(=O)O,outcome,[1],inactive
same,outcome,[3],inactive
CCOC(=O)CN[C@@H](C(=O)N1CC[C@H]1C(=O)NCc1ccc(/C(N)=N/O)cc1)C1CCCCC1,outcome,[1],inactive
same,outcome,[3],inactive
same,outcome,[4],inactive
Oc1c(Cl)ccc(Cl)c1Cl,outcome,[1],inactive
same,outcome,[2],inactive
same,outcome,[3],inactive
same,outcome,[4],inactive
CCN(CC)CC,outcome,[1],inactive
same,outcome,[2],inactive
same,outcome,[4],inactive
CNNCc1ccc(C(=O)NC(C)C)cc1,outcome,[1],inactive
same,outcome,[2],inactive
same,outcome,[3],inactive
same,outcome,[4],inactive
CCC(=O)C=Cc1ccc(OC)cc1,outcome,[3],inactive
same,outcome,[4],inactive
CCCCCCCCCCCCOC(=O)c1cc(O)c(O)c(O)c1,AC50,[2],21.7 µM (active) and 28.2 µM (active)
same,AC50,[3],24.7 µM (active) and 32.4 µM (active)
same,AC50,[4],49.2 µM (active) and 77.1 µM (active)
O=C(Nc1cccc([N+](=O)[O-])c1)c1cc2ccccc2cc1O,outcome,[1],inactive
same,outcome,[2],inactive
same,AC50,[3],1.17 µM (active)
same,outcome,[4],inactive
CC(C)C=O,outcome,[1],inactive
same,outcome,[2],inactive
same,outcome,[4],inactive
CCCCCCCCCC=CCC1CC(=O)OC1=O (stereo unspecified),outcome,[1],inactive
same,outcome,[2],inactive
same,outcome,[3],inactive
same,outcome,[4],inactive
Cc1ccc(S(=O)(=O)O)cc1,outcome,[1],inactive
same,outcome,[2],inactive
same,outcome,[4],inactive
C=CC(C)(CCC=C(C)C)OC(C)=O (stereo unspecified),outcome,[2],inactive
same,outcome,[3],inactive
same,outcome,[4],inactive
O=C(c1cc(O)c(O)c(O)c1)c1ccc(O)c(O)c1O,outcome,[2],inactive
same,AC50,[3],59.5 µM (active) and 61.8 µM (active)
same,outcome,[4],inactive
c1ccc(CNc2ncnc3c2ncn3C2CCCCO2)cc1 (stereo unspecified),outcome,[1],inactive
same,outcome,[2],inactive
same,outcome,[4],inactive
O=C(NO)c1ccccc1,outcome,[1],inactive
same,outcome,[2],inactive
same,outcome,[3],inactive
same,outcome,[4],inactive
CCC(=O)O,outcome,[1],inactive
same,outcome,[3],inactive
CCCCCC(C)OC(=O)COc1ccc(Cl)c2cccnc12 (stereo unspecified),outcome,[1],inactive
same,outcome,[2],inactive
same,outcome,[3],inactive
same,outcome,[4],inactive
CCC1CO1 (stereo unspecified),outcome,[1],inactive
same,outcome,[3],inactive
CCOCCOCC,outcome,[2],inactive
same,outcome,[4],inactive
Cc1cc(C(C)(C)C)c(O)c(C(C)(C)C)c1,outcome,[2],inactive
same,outcome,[3],inactive
same,outcome,[4],inactive
NNc1nc(-c2ccc([N+](=O)[O-])cc2)cs1,outcome,[1],inactive
same,outcome,[2],inactive
same,AC50,[3],40.1 µM (active)
same,outcome,[4],inactive
CCC(C)c1nccnc1OC (stereo unspecified),outcome,[1],inactive
same,outcome,[3],inactive
